Experimental data: PubChem BioAssay (NCI)
About 83,000 compounds went through this panel and 20% of them were active in at least one assay; those are over-represented in the sample as a whole.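 Activity criterion: percent growth below 10, measured after cells in 96-well plates were exposed to a single compound concentration for 48 hours.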 A number with no mark means an inactive call. Calls of active or inactive are those of the source.

Test system: HL-60(TB) leukemia
Assay: NCI-60 one-dose screen, 48 h (100 = growth as untreated, 0 = no growth, -100 = all killed)
Details: 10 µM unless noted

Question: How did the growth turn out when `C#C[C@]1(O)CC[C@H]2[C@@H]3CC=C4c5nc(Nc6ccccn6)sc5CC[C@]4(C)[C@H]3CC[C@@]21C` was run?
Answer: The growth was 10.6%.

Question: Which growth does the source give for `CC(=O)Nc1nc(C)c(C(=O)N/N=C/c2cccn2C)s1` here?
Answer: The growth was 112%.

Question: For `CC1(C)CC[C@]2(C(=O)N3CCOCC3)CC[C@]3(C)C(=CC[C@@H]4[C@@]5(C)C/C(=C/c6ccncc6)C(=O)C(C)(C)[C@@H]5CC[C@]43C)[C@@H]2C1`, which growth is on record?
Answer: Its growth is -37.6% (active).

Question: Which growth does the source give for `Cc1nnc2nc(N)[nH]n2c1=O` here?
Answer: The growth was 99.6%.
